Measured values reported in the supplement of paper PMC7411640.
Structures can show the parent of a compound that is named as a salt.

system: MDA-MB-468; test: phospho-S6 immunofluorescence (DAPI-normalised), per-plate z-score; higher = higher phospho-S6 signal (less pathway suppression); conditions: co-treatment: lapatinib 1 uM; 24 h
Method: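 GPCR-targeted compound library (MedChemExpress HY-L006) tested on MDA-MB-468 PTEN-null TNBC cells in 384-well plates at 0.1, 1 or 10 uM, combined with vehicle, GDC0941 450 nM or lapatinib 1 uM, for 24 h. Phospho-S6 (S240/244) immunofluorescence normalised to DAPI and expressed as a per-plate z-score; values are the mean of biological triplicates.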

SMILES	phospho-S6 immunofluorescence (z-score)
CCN(CCCCOC(=O)c1ccc(OC)c(OC)c1)C(C)Cc1ccc(OC)cc1 (stereo not drawn) [Mebeverine (hydrochloride)] (compound 10 µM)	0.05
CC(C)[N+]1(C)[C@@H]2CC[C@H]1C[C@@H](OC(=O)C(CO)c1ccccc1)C2 (stereo partly drawn) [Ipratropium (bromide)] (compound 10 µM)	0.28
CCCCCCOc1nsnc1C1=CCCN(C)C1 [Xanomeline (oxalate)] (compound 10 µM)	-0.5
O=C1NCC2(CCN(CCc3ccccc3)CC2)O1 [Fenspiride (Hydrochloride)] (compound 10 µM)	0.67
O=C(c1ccc(F)cc1)C1CCN(CCn2c(=O)[nH]c3ccccc3c2=O)CC1 [Ketanserin (tartrate)] (compound 10 µM)	-0.54
CNS(=O)(=O)Cc1ccc2[nH]cc(CCN(C)C)c2c1 [Sumatriptan (succinate)] (compound 10 µM)	0.48
C=CCN1CCCC1CNC(=O)c1cc(S(N)(=O)=O)cc(OC)c1OC (stereo not drawn) [Veralipride] (compound 10 µM)	1.05
CC(C)(Cc1ccc2ccccc2c1)NC[C@@H](O)COc1cccc(Cl)c1C#N (compound 10 µM)	-8.76
COc1cc2nc(N(C)CCCNC(=O)C3CCCO3)nc(N)c2cc1OC (stereo not drawn) [Alfuzosin] (compound 10 µM)	0.71

same assay, conditions: co-treatment: vehicle; 24 h

SMILES	phospho-S6 immunofluorescence (z-score)
O=C(Nc1cccc2c(=O)cc(-c3nnn[nH]3)oc12)c1ccc(OCCCCc2ccccc2)cc1 [Pranlukast] (compound 10 µM)	-0.36
C[C@]12C=CC(=O)C=C1CC[C@@H]1[C@@H]2C(=O)C[C@@]2(C)[C@H]1CC[C@]2(O)C(=O)CO [Prednisone] (compound 10 µM)	0.94
COc1nc(C)cnc1NS(=O)(=O)c1cccnc1-c1ccc(-c2nnco2)cc1 [Zibotentan] (compound 10 µM)	-2.06
CC(C)(C)NC[C@H](O)COc1nsnc1N1CCOCC1 [(S)-Timolol (Maleate)] (compound 10 µM)	-0.06
CC(C)c1cc(-c2ccc(F)c3ccccc23)nc(N)n1 (compound 10 µM)	1.08
COc1cc2nc(N3CCN(C(=O)C4CCCO4)CC3)nc(N)c2cc1OC (stereo not drawn) [Terazosin (hydrochloride dihydrate)] (compound 10 µM)	0.87
CN1CC2c3ccccc3Oc3ccc(Cl)cc3C2C1 (stereo not drawn) [Asenapine (maleate)] (compound 10 µM)	-0.61
CC[N+](CC)(CC)CCOc1cccc(OCC[N+](CC)(CC)CC)c1OCC[N+](CC)(CC)CC [Gallamine Triethiodide] (compound 10 µM)	0.47
O=C(O)Cn1c2c(c3cc(F)ccc31)CN(C(=O)c1cccc3ccccc13)CC2 [Setipiprant] (compound 10 µM)	-0.03
Cc1cc(NC(=O)Nc2ccc(N(C)C)cc2)c2cc(F)cc(F)c2n1 (compound 10 µM)	-2.06
COc1ccccc1OCCNCC(O)COc1cccc2[nH]c3ccccc3c12 (stereo not drawn) [Carvedilol] (compound 10 µM)	-3.59
CCOc1nc2cccc(C(=O)OC(C)OC(=O)OC3CCCCC3)c2n1Cc1ccc(-c2ccccc2-c2nn[nH]n2)cc1 (stereo not drawn) [Candesartan (Cilexetil)] (compound 10 µM)	-1.08
C[C@]12CCC(=O)C=C1CC[C@@H]1[C@@H]2C(=O)C[C@@]2(C)[C@H]1CC[C@]2(O)C(=O)CO [Cortisone] (compound 10 µM)	1.14
Nc1ccc(/C=C/c2cccc(C(=O)O)n2)cc1 (compound 10 µM)	1.07
COc1ccc(CCN2CCN(CCCc3ccccc3)CC2)cc1OC [SA4503 (dihydrochloride)] (compound 10 µM)	-0.47
O=C(COc1ccc(C(=O)c2ccccc2)cc1)NC1CCN(Cc2ccccc2)CC1 [AdipoRon] (compound 10 µM)	-1.92
Cc1cc(C(C)(C)C)cc(C)c1CC1=NCCN1 [Xylometazoline (hydrochloride)] (compound 10 µM)	-0.38
CN(C)CC1CCOC1(c1ccccc1)c1ccccc1 (stereo not drawn) [AVex-73 hydrochloride] (compound 10 µM)	0.2
CCC(=O)OCC(=O)[C@@]1(OC(=O)CC)[C@@H](C)C[C@H]2[C@@H]3CCC4=CC(=O)C=C[C@]4(C)[C@@]3(Cl)[C@@H](O)C[C@@]21C [Beclometasone dipropionate] (compound 10 µM)	0.15
